Broadly, the inhibition is the relative decrease from the control value, in per cent.

About 4,000 (1.3%) of roughly 300,000 compounds were called active. The full list was thinned out, with actives kept by preference. Unmarked numbers belong to inactive results.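 The calls were made as follows: active = mean replicate score, as percent of positive control median, at least 50; inconclusive = mean below 50 but one replicate at or above 50; inactive = mean and every replicate below 50.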

This assay in a line: kanamycin survival loss of SKKanGAS strain – BacTiter-Glo luminescence, streptokinase expression inhibitor project, primary screen (AID 1662).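 Also: strain carries kanamycin resistance gene driven by streptokinase promoter and grows in 40 µg/ml kanamycin; loss of luminescence reflects streptokinase promoter inhibition or plain growth inhibition; 0% = median of DMSO wells and 100% = positive control at its reference dose.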 Conditions: S. pyogenes SKKanGAS, kanamycin growth, 6 h, at 7.5 µM, hits give high values.
For `COC(=O)CNC(c1ccccc1Cl)c1cc(Br)ccc1NC(=O)CCN1CCOCC1` (configuration not stated), the inhibition is -3.8%. The figure for `O=C(Nc1ccc(-c2csc(Nc3cccc(C(F)(F)F)c3)n2)cc1)c1cccc(C(F)(F)F)c1` is 98.6% (active); for `CCCCn1c(SCC(=O)NCC2CCCO2)nc2ccc(N3CCOCC3)cc2c1=O` (configuration not stated) it is 2.53%; for `Cc1cc(C)c2c(=O)[nH]c(SCC(=O)Nc3ccc(Br)cc3)nc2n1` it is 30%.

As to `Cc1nn(CCCC(=O)NCc2ccccc2Cl)c(=O)c2nccn12`, the inhibition is -6.9%. As for `N=c1ccn(CC(=O)NC(N)=O)c2ccccc12`, the inhibition was -5.02%. The figure for `N#Cc1c(-c2cccs2)nc(SCC(=O)c2ccc(Br)cc2)[nH]c1=O` is 55.8% (active); for `Cc1cccc(NC(=S)Nc2ccc(Br)cc2)c1` it is 5.45%.

Take `Cc1cc([N+](=O)[O-])ccc1NC(=O)c1ccc(NC(=O)C(C)C)cc1`: the inhibition is 10.6%. As to `CSCCC(NC(=O)COc1ccccc1)C(=O)OCC(=O)c1cc2ccccc2o1` (configuration not stated), the inhibition is -0.0582%. Under `CCCCn1c(CCCNC(=O)CC)nc2ccccc21` stands -0.548%; under `COc1ccc(S(=O)(=O)N2CCOC23CCN(S(=O)(=O)c2ccc([N+](=O)[O-])cc2)CC3)cc1`, 2.41%. In the case of `CN(C(=O)Nc1ccc(Cl)cc1)n1cnc2ccccc2c1=O`, the inhibition was 3.63%. The figure for `CCn1c(N)c(Br)c(=O)[nH]c1=O` is 0.526%. The figure for `CC(C)Oc1ccc(S(=O)(=O)N2CCOCC2)cc1NC(=O)C1CSC2(C)CCC(=O)N12` (configuration not stated) is 12%. Under `COC(=O)c1ccc(COc2ccc(/C=C/C(=O)c3ccc(OC)c(CSCC(=O)O)c3)cc2OC)cc1` stands -12.5%.

With `COc1cc2ccccc2cc1C(=O)N(CCN(C)C)c1nc2c(F)cccc2s1`, the inhibition was 0.17%. The figure for `CC(C)COC(=O)n1c(=O)oc2ccc(S(=O)(=O)N3CCCCC3)cc21` is -4.31%; for `Cc1ccc(C(=O)NC(=S)Nc2ccccc2C)cc1` it is -6.14%; for `C=CCn1c(SCC(=O)/C(C#N)=C(\C)N)nc2sc(C)c(C)c2c1=O` it is 58.1% (active). For `O=c1[nH]oc(O)c1-c1ncc(C(F)(F)F)cc1Cl`, the inhibition is -8.5%. The figure for `CCOc1[nH]n(-c2ccc(Cl)cc2)c(=O)c1C=Nc1ccc(O)cc1` is 2.84%. As for `O=C(Cn1cnc2ccccc21)Nc1ccccc1-c1ccccc1`, the inhibition was 0.579%. Under `CC1(C)SC2C(NC(=O)COc3ccccc3)C(=O)N2C1C(=O)O` (configuration not stated) stands 102% (active). The figure for `Cc1cc(OC(C)C(=O)NC2CC(C)(C)NC(C)(C)C2)c2c(C)cc(=O)oc2c1` (configuration not stated) is 2.79%; for `CCN(CC)c1ccc(S(=O)(=O)N2CCCCC2)cc1NC(=O)C1=COCCO1` it is -12%; for `O=C(Nc1ccccc1)c1nnsc1S(=O)(=O)c1ccc(Cl)cc1` it is 85.8% (active). The figure for `Cc1ccc(N=C2SCCCN2C(=O)c2cccc(N3C(=O)CCC3=O)c2)cc1Cl` is 1.34%. For the molecule `Cc1cccc(OCC(=O)NC2CC(C)(C)NC(C)(C)C2)c1`, the inhibition is 1.54%. For `O=C(NCc1cccnc1)Nc1cccc(NC(=O)NCc2cccnc2)c1F`, the inhibition was -0.181%. On to `CCOc1cc(/C=C(\C#N)c2nc(-c3cccs3)c(NC(C)=O)s2)ccc1O`, for which the inhibition was 109% (active). Take `Cn1c(=O)oc2cc(S(=O)(=O)NCCC(=O)NCc3ccccc3Cl)ccc21`: the inhibition was 2.05%. For the molecule `S=C1Nc2cc(Cl)ccc2Sc2ccccc21`, the inhibition is 3.58%. The figure for `CCOC(=O)c1c(-c2ccc(C)cc2)csc1/N=C(\C)C1=C(O)c2ccccc2C1=O` is 8.34%; for `Oc1c(CN2CCN(c3ccc(F)cc3)CC2)cc(Cl)c2cccnc12` it is 81.2% (active); for `COc1cccc(OC)c1C(=O)NC(=S)Nc1ccc(N2CCOCC2)c(Cl)c1` it is 4.82%. Under `CCc1cc(=O)oc2c(C)c(OCC(=O)N3CC[C@@]4(O)CCCC[C@H]4C3)ccc12` stands -5.4%; under `O=C(NC1CCCCC1)c1cc([N+](=O)[O-])ccc1N1CCOCC1`, 3.56%; under `CCOC(=O)N1CCN(c2cc(C)c([N+](=O)[O-])cc2F)CC1`, 15.6%. Under `CCOC(=O)c1cnc(-n2nc(C)cc2C)nc1Nc1cccc(C(C)=O)c1` stands 35%; under `CC1Cc2ccccc2N1S(=O)(=O)c1ccc(Cl)nc1` (configuration not stated), -1.93%.

On to `CC(C)S(=O)(=O)c1csc(NC(=O)Nc2ccc(Cl)cc2)c1Cl`, for which the inhibition was 60% (active).

Turning to `Cc1cccc(NC(=O)C2CCN(C(=O)NC3CCCCC3)CC2)c1`, the inhibition is 3.22%.

On to `CCOC(=O)C1=C(C)N=C2c3ccccc3C(=O)C2C1c1ccc(Br)cc1` (configuration not stated), for which the inhibition was 38.8%. For `C/C(=N\Nc1cccc(C(=O)O)c1)c1ccc2c(c1)Nc1ccccc1S2`, the inhibition is 0.801%.

Take `Cc1cc(NC(=O)CSc2nc3cc(Cl)ccc3c(=O)n2Cc2ccco2)no1`: the inhibition was 1.74%. For the molecule `COc1ccc(N(C(=O)c2snc(C(N)=O)c2N)C(C(=O)NC2CCCC2)c2ccco2)cc1OC` (configuration not stated), the inhibition was 2.77%.

As to `O=C(c1cc2c(s1)CCC2)N1CCN(c2ccccc2)CC1`, the inhibition was 3.4%. For `Clc1ccc(C2CC(c3cccs3)n3ncnc3N2)cc1Cl` (configuration not stated), the inhibition is -0.937%. Under `COc1ccc(-c2cn[nH]c2-c2ccc(OC)cc2)cc1` stands 75.3% (active); under `COc1ccccc1/C=N/Nc1nc(C)c(C(C)=O)s1`, -9.03%. For the molecule `O=C(O)CC(Cn1cnnn1)c1ccccc1` (configuration not stated), the inhibition was -1.95%.

In the case of `C/C(=N\NC(=O)c1cccc([N+](=O)[O-])c1)c1cccnc1`, the inhibition was -2.34%. For `Cc1cccc([C@@H]2[C@@H]3C(=O)N(C)C(=O)[C@@H]3[C@@H]3C(=O)Nc4ccccc4C(=O)N23)c1`, the inhibition is 1.01%.

For `CN(CCO)c1ccc(/C=N/Nc2nncc3ccccc23)cc1`, the inhibition was 68.8% (active).

As to `O=C(c1cc2ccccc2o1)N1CCN(c2cccc(C(F)(F)F)c2)CC1`, the inhibition is 0.601%. Consider `C/C(CC(C)C)=N\Oc1nc(C)cc(C)n1`, for which the inhibition is -4.06%.

On to `CC(=O)Nc1ccc(-c2csc(NC(=O)Nc3ccccc3)n2)cc1`, for which the inhibition was 0.751%. Under `COc1ccc(C(=O)NNC(=S)NC(=O)c2ccccc2[N+](=O)[O-])cc1` stands -1.63%; under `CC(C)N1CCC(=NNc2ccc([N+](=O)[O-])cc2S(=O)(=O)N2CCOCC2)CC1`, 17.1%. As for `Cc1ccc2nc(Nc3ccccc3)cc(C)c2c1`, the inhibition is 0.508%. Under `Cc1nc2nc(C)c(NS(=O)(=O)c3ccc(C(C)(C)C)cc3)c(=O)n2[nH]1` stands 19.7%. Consider `Cc1cc(C)c(S(=O)(=O)Nc2c(C)n(C)n(-c3ccccc3)c2=O)cc1[N+](=O)[O-]`, for which the inhibition was 4.05%. Consider `CC(=O)N(CN1C(=O)C2C3C=CC(C3)C2C1=O)c1cccc(Cl)c1` (configuration not stated), for which the inhibition was -0.219%. The figure for `O=C(CN(CC1CCCO1)C(=O)CNS(=O)(=O)c1ccc(Cl)cc1)NCc1ccccc1` (configuration not stated) is -3.12%; for `O=C(c1ccc(F)cc1)C1CCN(Cc2cn[nH]c2-c2ccccc2)CC1` it is -0.535%. Under `Cc1ccc(S(=O)(=O)N2CC(C)N(S(C)(=O)=O)C2)cc1` (configuration not stated) stands -4.98%. `Cc1ccsc1C(=O)OCC(=O)c1cc2ccccc2o1`: the inhibition was 49.9% (active).

In the case of `CCCCCCCCCCCCC(NC(C)=O)(C(=O)OCC)C(=O)OCC`, the inhibition was 61.2% (active).

Take `c1ccc2c(c1)OCC(CNc1ncnc3nc[nH]c13)O2` (configuration not stated): the inhibition was 0.403%. The figure for `Cc1ccc(-c2nn(-c3ccccc3)cc2/C=C2\SC(=S)N(CCCCCC(=O)O)C2=O)o1` is 103% (active); for `Cc1cccc(-c2nc3ccccc3c(=O)n2NC(=O)Cc2ccc(Cl)cc2)c1` it is -2.71%; for `C[C@@H]1CC[C@]2(O[C@@H](CCO)C[C@H](O)[C@H]2O)O1` it is -1.49%. The figure for `CCOC(=O)/C(C#N)=C/c1cn(CCC(=O)O)nc1-c1ccc(Br)cc1` is -0.784%; for `CCC(=O)Nc1nc2ccccc2n1Cc1ccccc1C` it is 61.8% (active). The figure for `CCOC(=O)c1c(-c2ccccc2)oc2cc(Br)c(O)cc12` is 12.5%; for `Cc1cccc(-n2nc3c(c2NC(=O)c2cc4ccccc4o2)CS(=O)(=O)C3)c1` it is 1.09%.

Regarding `COc1cc(N/C=C2\CC(=O)NC(C)=C2C#N)cc(OC)c1OC`, the inhibition was -0.282%. As to `COc1ccc(OC)c(S(=O)(=O)Nc2cccc(-c3ccc4nncn4n3)c2)c1`, the inhibition was -5.29%.

As for `Cc1noc(C)c1CSCC(=O)Nc1ccc(Br)cc1Cl`, the inhibition was 32.2%. Under `CCOc1ccc2nc(Nc3nc4ccc(NC(C)=O)cc4s3)sc2c1` stands 62.6% (active); under `COc1cccc(CSc2nc3nc(C)cc(C)n3n2)c1`, 3.04%. With `Cc1ccc2cccc(S(=O)(=O)N3CCN(c4ccccc4F)CC3)c2n1`, the inhibition is -8.1%.

For the molecule `CC1CCCCN1S(=O)(=O)c1ccc(C(=O)Nc2nnc(-c3cccs3)o2)cc1` (configuration not stated), the inhibition was 99.8% (active).

Consider `CC(C)C(=O)Nc1cccc(NC(=S)NC(=O)C(c2ccccc2)c2ccccc2)c1`, for which the inhibition was 22.1%.

`CC(C)c1ccc2c(c1)c(SC(C)(C)C)c(CC(C)(C)C(=O)O)n2Cc1ccc(Cl)cc1`: the inhibition is 109% (active). Take `COc1ccc(NC(=O)Nc2cccc3cccnc23)cc1`: the inhibition was -7.39%. The figure for `NNC(=O)c1ccc(COCC(F)(F)C(F)F)cc1` is -2.77%. Under `COc1c(N2CCN(C(=S)Nc3ccccc3F)C(C)C2)c(F)cc2c(=O)c(C(=O)O)cn(C3CC3)c12` (configuration not stated) stands 104% (active). As to `COCC1CCCN(C(=O)c2ccc3oc(C(C)C)nc3c2)C1` (configuration not stated), the inhibition was -3.17%. The figure for `COc1ccc(/C=C/C(=O)c2ccc(NS(=O)(=O)c3ccc(C)cc3)cc2)cc1O` is 31.2%. The figure for `CCCn1c(=N)n(CC(=O)c2ccc(Cl)c(Cl)c2)c2ccccc21` is 2.77%.

The record behind these values is PubChem BioAssay AID1662 (Broad Institute, 2009).
